Reference: PubChem BioAssay AID2284377 (EPA ToxCast)
Results filed as inconclusive are left out. Active and inactive are the calls of the source. Rule for the calls: active = hit-call score of the fitted dose curve at least 0.9, where 1 is the maximum; inconclusive = response in the unintended direction; inactive = score below 0.9.

What follows are compounds tested against Estrogen receptor (Homo sapiens) (UniProt P03372) (assay: ERF_TW_NR_COA_hESR1: Eurofins (ERF) Nuclear Receptor (NR) Functional Coactivator Assay for human Estrogen Receptor alpha (ERa) Agonism).
Estrogen receptor (Homo sapiens), sequence (P03372 whole entry, looked up): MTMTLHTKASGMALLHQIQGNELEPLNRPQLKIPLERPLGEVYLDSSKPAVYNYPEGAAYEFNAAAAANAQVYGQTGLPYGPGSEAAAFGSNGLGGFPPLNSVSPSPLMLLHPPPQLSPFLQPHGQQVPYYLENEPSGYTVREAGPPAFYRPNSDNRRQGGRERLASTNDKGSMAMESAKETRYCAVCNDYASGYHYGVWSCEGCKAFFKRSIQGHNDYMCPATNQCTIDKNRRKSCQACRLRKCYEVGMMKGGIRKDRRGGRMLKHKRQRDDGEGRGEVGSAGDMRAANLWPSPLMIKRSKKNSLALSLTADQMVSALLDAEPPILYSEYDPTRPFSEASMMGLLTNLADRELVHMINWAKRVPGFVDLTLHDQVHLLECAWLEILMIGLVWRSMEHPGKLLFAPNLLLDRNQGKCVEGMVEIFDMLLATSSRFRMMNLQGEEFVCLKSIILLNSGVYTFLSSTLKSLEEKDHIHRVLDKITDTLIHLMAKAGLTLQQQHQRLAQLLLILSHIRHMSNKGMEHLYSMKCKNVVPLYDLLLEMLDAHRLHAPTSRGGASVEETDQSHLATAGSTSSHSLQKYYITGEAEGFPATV
Procedure: ERF_TW_NR_COA_hESR1 is a biochemical, single-readout assay that uses extracted gene-proteins in a cell-free assay. Measurements were taken 0.16 hours after chemical dosing in a 96-well plate. See ERalpha Human Estrogen NHR Functional Agonist Coactivator Assay, Panlabs.ERF_TW_NR_COA_hESR1 is an assay component calculated from the ERF_TW_NR_COA_hESR1 assay. It is designed to measure FRET using a type of binding reporter as detected by fluorescence intensity of estriol with fluorimetry technology.Data from the assay component ERF_TW_NR_COA_hESR1 was analyzed at the assay endpoint, ERF_TW_NR_COA_hESR1, in the positive analysis fitting direction relative to DMSO as the negative control and baseline of activity. Using a type of binding reporter, gain-of-signal activity can be used to understand changes in binding as they relate to gene ESR1. To generalize the intended target to other relatable targets, this assay endpoint is annotated to the nuclear receptor intended target family, where the subfamily is steroid.
Test compound and/or vehicle is incubated with the 7 nM estrogen receptor alpha (ERalpha)-LBD and coactivator peptide for 10 minutes at RT. Determination of the amount of complex formed is read spectrofluorimetrically at 520 nm/490 nm. Test compound-induced increase fluorescence by 50 percent or more (>/=50%) relative to the 1 uM Estriol response indicates possible ERalpha receptor agonist activity.

Structure (SMILES) | AC50 | outcome
C=CC(=O)OCC(F)(F)C(F)(F)C(F)(F)C(F)(F)C(F)(F)C(F)(F)C(F)(F)C(F)F | 37.5 µM (active) | –
OCCC(F)(F)C(F)(F)C(F)(F)C(F)(F)C(F)(F)C(F)(F)F | 50.2 µM (active) | –
OCC(F)(F)C(F)(F)C(F)(F)C(F)(F)C(F)(F)C(F)(F)CO | 1.53 µM (active) | –
OCCC(F)(F)C(F)(F)C(F)(F)C(F)(F)C(F)(F)C(F)(F)C(F)(F)C(F)(F)F | – | inactive
FC(F)(F)C(F)(F)C(F)(F)C(F)(F)C(F)(F)C(F)(F)I | 4.11 µM (active) | –
FC(F)(I)C(F)(F)C(F)(F)C(F)(F)C(F)(F)C(F)(F)I | 7.81 µM (active) | –
OCCCC(F)(F)C(F)(F)C(F)(F)C(F)(F)C(F)(F)C(F)(F)C(F)(F)F | 43.3 µM (active) | –
NC(=O)C(F)(F)C(F)(F)C(F)(F)C(F)(F)C(F)(F)C(F)(F)C(F)(F)F | – | inactive
OCC(F)(F)C(F)(F)C(F)(F)C(F)(F)C(F)(F)C(F)(F)C(F)(F)C(F)(F)CO | 0.467 µM (active) | –
O=C(CC(=O)C(F)(F)C(F)(F)C(F)(F)F)c1cccs1 | – | inactive
N=C(N)C(F)(F)C(F)(F)C(F)(F)C(F)(F)C(F)(F)C(F)(F)C(F)(F)F | – | inactive
FC(F)(I)C(F)(F)C(F)(F)C(F)(F)I | – | inactive
O=P(O)(O)OCCC(F)(F)C(F)(F)C(F)(F)C(F)(F)C(F)(F)C(F)(F)F | 9.12 µM (active) | –
